Screening results from PubChem.
This is one part of a sample in which hits are shown more often than they occur.
RBX1-CUL1 inh: inhibitors of human ROC1-CUL1 ubiquitin ligase activity. AID 1347404. 140,000 compounds, 0.6% hits. P62877+Q13616. in vitro K48 di-Ub FRET, acceptor:donor ratio, 45 min. inhibition, % at 10 µM; in the data active means inhibition above about 25%
Target sequence (P62877 whole entry, looked up): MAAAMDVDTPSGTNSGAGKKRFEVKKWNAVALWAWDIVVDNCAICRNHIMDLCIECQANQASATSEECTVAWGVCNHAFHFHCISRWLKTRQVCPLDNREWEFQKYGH
Target sequence (Q13616 whole entry, looked up): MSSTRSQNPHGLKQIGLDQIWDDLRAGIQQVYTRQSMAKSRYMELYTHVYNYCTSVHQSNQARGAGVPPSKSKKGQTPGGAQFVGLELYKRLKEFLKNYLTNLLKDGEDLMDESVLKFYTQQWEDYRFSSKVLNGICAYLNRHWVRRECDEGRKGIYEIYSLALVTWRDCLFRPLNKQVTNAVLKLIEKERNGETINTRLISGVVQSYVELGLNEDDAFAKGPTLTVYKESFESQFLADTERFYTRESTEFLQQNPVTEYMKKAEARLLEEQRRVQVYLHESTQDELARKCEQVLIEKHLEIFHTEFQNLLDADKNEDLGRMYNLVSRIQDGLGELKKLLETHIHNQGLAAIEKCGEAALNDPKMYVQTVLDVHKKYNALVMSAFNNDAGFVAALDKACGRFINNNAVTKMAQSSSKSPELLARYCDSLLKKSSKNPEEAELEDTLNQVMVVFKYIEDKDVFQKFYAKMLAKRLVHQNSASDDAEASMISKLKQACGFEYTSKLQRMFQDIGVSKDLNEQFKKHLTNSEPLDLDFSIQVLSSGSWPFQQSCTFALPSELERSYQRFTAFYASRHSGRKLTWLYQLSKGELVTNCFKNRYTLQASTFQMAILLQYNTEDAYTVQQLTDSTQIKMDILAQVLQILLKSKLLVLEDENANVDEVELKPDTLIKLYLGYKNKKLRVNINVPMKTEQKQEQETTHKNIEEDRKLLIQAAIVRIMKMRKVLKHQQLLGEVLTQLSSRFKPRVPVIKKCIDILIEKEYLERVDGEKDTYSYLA
The depositor's hits bear a star.

SMILES	RBX1-CUL1 inh
Cc1cc(Cl)ccc1OCCCCCN1CCNCC1	-4.0
COC(=O)c1ccc(N2NC(=O)/C(=C/c3ccc(-c4ccc(Cl)c(C(=O)O)c4)o3)C2=O)cc1	35.3*
N#C/C(=C\c1ccc([N+](=O)[O-])o1)c1nc(-c2ccc(F)cc2)cs1	-14.1
CC(C)OC(=O)c1cccc(NC(=O)Cn2nnc3sc4c(c3c2=O)CCCC4)c1	4.6
Cc1ccc(-c2nc3c(c(SCC(=O)Nc4cccc(C(=O)O)c4)n2)Cc2cccc(C)c2O3)cc1	31.5*
COc1cc(/C=C2\C(=O)NN(c3ccc(C)cc3)C2=O)cc(Br)c1O	12.0
CC1=NN(c2ccccc2)C(=O)/C1=C/c1ccc(-c2ccc(C)c(C(=O)O)c2)o1	2.6
O=C(NC(=S)Nc1cc(Cl)c(Cl)cc1Cl)c1ccccc1	-8.8
COc1cc(OC)c(/C=N\NC(=O)c2cc3cc(Br)ccc3o2)c(OC)c1	6.4
O=C1NN(c2ccccc2)C(=O)/C1=C/c1ccc2c(c1)OCO2	6.7
COc1cc(C2C3=C(CCCC3=O)N(c3cc([N+](=O)[O-])ccc3C)C(=N)C2C(=O)c2ccc(C)cc2)cc(OC)c1OC (stereo not given)	-11.9
CCOc1ccc(C2C(C(N)=O)C(C)=Nc3nc(SCc4ccccc4F)nn32)cc1 (stereo not given)	0.0
O=C1NN(c2ccccc2)C(=O)/C1=C\c1cc(O)ccc1Br	3.0
CCSC1=N/C(=C\c2ccc(C(=O)O)cc2)C(=O)S1	3.4
CC(C)C1=NN2C(=N)/C(=C/c3ccc(-c4ccc(F)cc4)o3)C(=O)N=C2S1	0.5
Cc1ccc(CSCCNC(=O)c2ccc(C3SCC(=O)N3Cc3ccccc3)cc2)cc1 (stereo not given)	2.3
Cc1ccc2c(c1)nnn2S(=O)(=O)c1ccc([N+](=O)[O-])cc1	-5.3
Cc1ccccc1N1OC2C(=O)N(c3ccccc3Cl)C(=O)C2C1c1ccc(N(C)C)cc1 (stereo not given)	-7.4
CCOC(=O)c1ccc(-n2c(C)cc(/C=C3\SC(=Nc4ccc(Cl)cc4)NC3=O)c2C)cc1	1.1
Clc1cccc(CSc2nc3ccccc3s2)c1	-6.5
COc1ccc(N2C(=O)/C(=C/c3cccn3C(C)(C)C)C(=O)NC2=S)cc1	15.7
Cn1cc(CN2CC[C@@H](N3CCN(c4ccccc4F)CC3)[C@H](O)C2)cn1	4.1
CN(C)CC1=Nc2ccccc2C1=O	2.7
N#Cc1ccccc1COc1ccc(/C=C2/SC(=Nc3cccc(C(=O)O)c3)NC2=O)cc1	89.3*
CSc1nsc(SCCC(=O)Nc2ccccc2)n1	-4.2
SMILES	RBX1-CUL1 inh
COc1ccc(OC)c(NS(=O)(=O)c2cccc3cccnc23)c1	0.8
O=C(CC1CCCC1)N1CCC(C2(c3cccnc3)NC(=O)N(Cc3ccsc3)C2=O)CC1 (stereo not given)	10.0
CCNc1nn2c(=O)c(CC)c(C)nc2s1	10.5
CCOc1ccc(S(=O)(=O)N2CCOCC2)cc1	-6.9
COc1cc(/C=C2\SC(=Nc3cccc(Br)c3)NC2=O)ccc1OCC(=O)O	29.7*
COc1cc(CN2CCC3(CC2)CC3C(=O)N(C)CCOc2ccc(C)cc2)cc(OC)c1OC (stereo not given)	-3.7
CCC1(C)COC(c2ccccc2)(c2ccccc2)OC1	5.5
CC(C)c1ccc(N2C(=O)/C(=C/c3ccc(Sc4ccccc4)o3)C(=O)NC2=S)cc1	97.3*
O=C1C(=O)N(CNc2ccccc2Cl)c2ccccc21	-9.0
COc1ccc(-c2n[nH]c(C(=O)N/N=C/c3c(C)[nH]c4ccccc34)c2C)cc1	-14.2
Cc1nn(C)cc1/C=C1\SC(=S)NC1=O	-1.9
CCC(OC(=O)c1ccc(-c2nnc(-c3ccccc3)o2)cc1)C(=O)c1ccccc1 (stereo not given)	2.8
CN(C)/C=C1/N=C2C=C(c3ccccc3)c3cc(Cl)ccc3N2C1=O	0.1
CC(C)Oc1c(-c2ccc(F)cc2)c(=O)c1=O	-8.8
CNCc1cccc(OCc2ccccc2Cl)c1	-3.8
COC(=O)c1cc2nc(-c3ccccc3)cc(-c3ccccc3)n2n1	-9.7
CCN=C1CC=C(Br)C=C(C(=O)/C=C/c2cccc(Cl)c2Cl)C1=O	21.6
CC(C)(C)c1ccc(C2Nc3cccc4cccc(c34)N2)cc1	-7.4
COc1ccc(CNC(=O)c2nn3c(C(F)(F)F)cc(-c4ccc(Br)cc4)nc3c2Br)cc1	-6.6
O=C1OC2(CCCCC2)OC(=O)C1C=Nc1ccc(Cl)cc1C(F)(F)F	-0.4
COC(=O)c1cc(Br)cc(O)c1O	83.1*
Cn1c(=O)n(C)c2cc(/C=C3/SC(=O)N(CC(=O)N4CCCCC4)C3=O)ccc21	-1.5
CCN1CCCC1CNC(=O)CCC1CCN(C(=O)C2=CCCCC2)CC1 (stereo not given)	0.1
Cc1ccc(SCC2=NC(=NC(N)=Nc3ccc(C)c(C)c3)NC(=O)C2)cc1	-6.9
Cc1cnc(C)c(-c2cccc(-c3ccn(CC(N)=O)n3)c2)n1	12.6
SMILES	RBX1-CUL1 inh
CC(=O)Oc1cc(C(=O)Nc2ccc(Oc3ccccc3)cc2)cc(OC(C)=O)c1OC(C)=O	38.5*
Cc1cc(C)nc(NS(=O)(=O)c2ccc(NC(=O)Nc3ccc(Cl)cc3)cc2)n1	25.4*
Cc1ccc(C(=O)O)c2c1N[C@@H](c1ccccc1F)[C@H]1CC=C[C@@H]21	33.0*
CN(Cc1cccc(-c2nc(C3CCOCC3)cc(=O)[nH]2)c1)Cc1ccn[nH]1	-0.2
O=C(Oc1cc(=O)oc2ccccc12)c1ccccc1Br	0.9
CCCCC(=O)Nc1scc(-c2ccc(Cl)cc2)c1C(=O)OCC	0.1
O=C1CC=Cc2ccc(O)c(O)c2C1=O	53.1*
CC(C)c1ccc(N2C(=O)/C(=C/c3ccc(O)cc3)C(=O)NC2=S)cc1	-0.4
CCN(CC1CCN(C2CCN(C)CC2)CC1)C(=O)CCC(=O)c1ccccc1	-2.9
CN(CCC(=O)/C=C/c1ccc(Cl)c(Cl)c1)CCc1ccc2c(c1)OCO2	82.6*
O=C1NN(c2ccc(I)cc2)C(=O)/C1=C\c1ccc(Br)cc1	59.5*
Cc1ccc(/C=C/C(=O)Nc2cccnc2)o1	44.7*
Cc1nc(CCNC(=O)Nc2nnc(-c3cccs3)s2)sc1Cl	-1.5
Cc1cc(C(=O)N2CCCC(CNC(=O)c3ccco3)C2)nc(C)n1 (stereo not given)	-6.9
Cc1nn(-c2ccccc2)c(C)c1CC(=O)N1CC[C@@H](N2CCN(C)CC2)[C@H](O)C1	-5.2
COc1cccc(CN2CCCC3(CCN(C(=O)c4cnc(C)cn4)C3)C2)c1 (stereo not given)	7.9
O=C1C(=O)N(c2ccccn2)C(c2ccccc2Cl)C1C(=O)c1ccccc1 (stereo not given)	28.9*
C=CCOC(=O)c1cc(-c2ccc(/C=C3/C(=O)NN(c4ccc(F)c(Cl)c4)C3=O)o2)ccc1Cl	1.3
CCOC(=O)C1CCCN(C(=O)c2cc(NC(=O)COC)cc3ncn(Cc4ccc(F)cc4)c23)C1 (stereo not given)	0.5
O=[N+]([O-])c1ccc(O)c(C=Nc2cc(Cl)cc(Cl)c2)c1	-4.8
CCC(=O)C1CCCN(C(=O)CCC2(Cc3ccc(F)cc3)CCC(=O)N2)C1 (stereo not given)	0.3
O=C1C=CC2(C=C1)OC(=O)c1ccccc1O2	29.5*
NN1C(=O)/C(=C/c2ccc(-c3cccc(Cl)c3)o2)SC1=S	0.7
O=C(N/N=C/c1cccc(Cl)c1Cl)c1ccc(O)c(O)c1	54.8*
Cc1ccc(-n2nc(C(=O)Nc3ccccn3)nc2-c2ccccc2)cc1	6.6
CC(=O)C1Cc2c(O)c3c(c(O)c2C(O)C1)C(=O)c1ncc(C)cc1C3=O (stereo not given)	11.9
O=C(CCC1CCN(C(=O)c2cnsn2)CC1)NCC1CCCO1 (stereo not given)	2.0
Cc1ccc(C(=O)NC2CCN(Cc3ccccc3)CC2)s1	-1.7
Oc1ccc(NCc2cccc(OCc3ccc(Cl)cc3Cl)c2)cc1	38.8*
